Anthrax LF prot: anthrax lethal factor protease inhibition. multiplex microsphere protease cleavage assay, LF. inhibition, % at 10 µM. 360,000 tested, 0.12% active
BoNT F protease: blocks Botulinum neurotoxin F light chain protease | Multiplex microsphere protease cleavage assay, flow cytometry | inhibition, % at 10 µM | 360,000 tested, 0.22% active | AID 588497; in the data active means inhibition above about 35%, passing the limit was not always enough; inconclusive means no clear call, values can overlap the other calls
Bead autofluor: counter-screen for toxin protease inhibitors: compound fluorescence | compound autofluorescence counterscreen, microsphere flow cytometry; hits give high values | 360,000 tested, 3.1% active | fluorescence intensity (test concentration not listed) | AID 624483; in the data active means fluorescence intensity above about 16000; inconclusive means no clear call, values can overlap the other calls
PriA SSB inh: K. pneumoniae PriA-SSBct interaction inhibition; AlphaScreen SSBct-PriA binding, biotinylated peptide; 430,000 tested, 0.6% active; inhibition, % at 33 µM; AID 1272365; in the data active means inhibition mostly above about 37%, no sharp cut-off; inactive means mostly below about 20%
BoNT A protease: blocks Botulinum neurotoxin A light chain protease. multiplex microsphere protease substrate cleavage, flow cytometry. inhibition, % at 10 µM. 360,000 tested, 0.17% active
Large screens that a line does not name were inactive; ! = repeats disagree. In the library only some 3.1% were active in any assay of this set; here they are far more common. Unless noted, no stated cut-off is given here; in the data, active means inhibition above about 30%; inconclusive means no clear call, values can overlap the other calls; inactive means below that.

O=Cc1cnc(-c2ccccn2)nc1	PriA SSB inh 106 (no result: Anthrax LF prot, BoNT F protease, Bead autofluor, BoNT A protease)
CC1(C)CC(=O)C(=NNc2ccc(Cl)cc2)CO1	none (no result: Anthrax LF prot, BoNT F protease, Bead autofluor, BoNT A protease)
Cc1ccc(CCNC(=O)C2CCC(=O)N2C(C)C)cc1 (stereo not drawn)	none
CC(/C=N/NC(=O)c1cc(-c2ccncc2)nc2ccccc12)=C\c1ccco1	Bead autofluor 16302 (no result: PriA SSB inh)
O=S(=O)(c1cccs1)N1CCN(c2ncccn2)CC1	none
CCS(=O)(=O)N1CCN(c2ccccn2)CC1	Bead autofluor 26268
COc1ccc(-c2nc(C#N)c(N3CCOCC3)o2)cc1	PriA SSB inh 54.2 (no result: Anthrax LF prot, BoNT F protease, Bead autofluor, BoNT A protease)
COc1ccccc1NC(=O)C(C)NS(=O)(=O)c1ccccc1 (stereo not drawn)	none
Cc1ccc(CC(=O)NCC(C)C)cc1	Bead autofluor 22914
Cc1ccc2nc(SCC(=O)c3ccc4c(c3)OCO4)[nH]c2c1	none
Fc1ccc(CN2CCCCCCC2)c(F)c1	none
Cc1cc(NC(=O)CS(=O)(=O)c2cn(CC(=O)N3CCCC3)c3ccccc23)no1	none (no result: Anthrax LF prot, BoNT F protease, Bead autofluor, BoNT A protease)
O=C(NCc1cc(-c2cccs2)on1)c1cccc(C(F)(F)F)c1	none (no result: Anthrax LF prot, BoNT F protease, Bead autofluor, BoNT A protease)
CCOc1ccc(-c2nnc(SCC(=O)Nc3ccc4c(c3)c3ccccc3n4CC)n2N)cc1	Bead autofluor 16867
O=S(=O)(c1cccs1)N1CCN(Cc2nc(-c3ccc(F)cc3)cs2)CC1	none (no result: Anthrax LF prot, BoNT F protease, Bead autofluor, BoNT A protease)
CC(C)CCNC(=O)CN(C(=O)Cn1nnc(-c2ccccc2F)n1)c1cccc2c1CCCC2	Bead autofluor 20259
O=C(OCn1ncc(Cl)c(Cl)c1=O)c1ccc(C(F)(F)F)cc1	none
Cc1cccc(NC(=O)C(=O)NC2CCCC2)c1C	none (no result: Anthrax LF prot, BoNT F protease, Bead autofluor, BoNT A protease)
Cc1cc2n(n1)SC(Nc1cccc3ccccc13)N2 (stereo not drawn)	Bead autofluor 17932
CNC(=O)c1cc2ccc(OC)cc2oc1=O	none
CCOC(=O)Cn1nc(C)n(-c2ccccc2)c1=O	Bead autofluor 22724
CCCCCOC(=O)CSc1n[nH]c(=O)[nH]c1=O	Bead autofluor 22105
COc1ccc(NC(=O)Cc2cc(=O)[nH]c(SCc3ccccc3F)n2)cc1OC	none (no result: Anthrax LF prot, BoNT F protease, Bead autofluor, BoNT A protease)
Cc1ccc2c(c1)CCCN2C(=O)c1c(C)noc1C	Bead autofluor 22666
CCN1CCCc2cc(CCNC(=O)C(=O)NCCOC)ccc21	PriA SSB inh 68.0 (no result: Anthrax LF prot, BoNT F protease, Bead autofluor, BoNT A protease)
COc1ccccc1C(CNC(=O)c1cccc(S(=O)(=O)Nc2ccc(F)cc2)c1)N1CCCC1 (stereo not drawn)	Bead autofluor 25818
COc1ccccc1N1CCN(S(=O)(=O)c2ccc(F)cc2)CC1	none
CC(=NO)C1(C)N(O)C(C)(C)C(c2ccco2)=[N+]1[O-] (stereo not drawn)	none (no result: Anthrax LF prot, BoNT F protease, Bead autofluor, BoNT A protease)
CCOC(=O)Cn1nc(-c2ccccc2)ccc1=O	Bead autofluor 23084
COc1nn(C)cc1C(=O)NCc1cccs1	none (no result: Anthrax LF prot, BoNT F protease, Bead autofluor, BoNT A protease)
CC(C)C(=O)N1CCCc2cc(NC(=O)c3ccccc3C(F)(F)F)ccc21	none (no result: Anthrax LF prot, BoNT F protease, Bead autofluor, BoNT A protease)
CCOC(=O)c1nn(-c2ccc(F)cc2)cc1O	none
O=C(Nc1cc(N2CCOCC2)ncn1)[C@H]1CCCN(c2ccc(-c3ccccc3)nn2)C1	none (no result: Anthrax LF prot, BoNT F protease, Bead autofluor, BoNT A protease)
COc1ccccc1COC(=O)Nc1c(C)nn(C)c1Cl	Bead autofluor 18871, BoNT A protease inconclusive
Cc1ccc(CNC(=O)C2CCC(=O)N2CCc2ccccc2)cc1 (stereo not drawn)	Bead autofluor 20485
CCn1c(CCn2ccnc2C)n[nH]c1=S	Bead autofluor 18972, BoNT A protease inconclusive
CNS(=O)(=O)c1ccc(NC(=O)Cc2cccs2)cc1	PriA SSB inh 45! (no result: Anthrax LF prot, BoNT F protease, Bead autofluor, BoNT A protease)
O=C(c1ccc(CNS(=O)(=O)c2cccc(C(F)(F)F)c2)cc1)N1CCCCC1	none (no result: Anthrax LF prot, BoNT F protease, Bead autofluor, BoNT A protease)
CCC(=NCc1ccco1)c1c(O)n(C2CCCCC2)c(=O)[nH]c1=O	none
CN(C)c1ccc(CCCNC(=O)c2ccc(F)cc2)cc1	none (no result: Anthrax LF prot, BoNT F protease, Bead autofluor, BoNT A protease)
CCOC(=O)CSc1nc2c(sc(=S)n2-c2ccccc2OC)c(=O)n1Cc1ccco1	Bead autofluor 16526
